# Source: the supplement of paper PMC11172423
# A number with no mark means an inactive call.
# Experiments:
# [1] = test system: Falciformispora senegalensis CBS197.79; assay: growth relative to untreated control; higher = less inhibition, active = 20 or less
# Outline: (§1)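 Hyphal fragments of M. mycetomatis MM55 or F. senegalensis CBS197.79 were suspended in colourless RPMI 1640 with L-glutamine and MOPS at 68–72% transmission at 660 nm. They were exposed in 96-well plates to compound at 100 or 25 µM for 7 days at 37 °C. Viability was read with MTS (2 h, 490 nm) or resazurin (600 nm). Growth is metabolic activity relative to the untreated growth control, both corrected with a medium-plus-dye blank.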
# [2] = test system: Madurella mycetomatis MM55; assay: as above
# Outline: as §1
Structure (SMILES),growth ([1]; 25 µM),growth ([1]; 100 µM),growth ([2]; 25 µM),growth ([2]; 100 µM)
CC(C)(C)Cn1c(N)nc2ccc(-c3[nH]c(C(C)(C)C)nc3-c3ccc(F)cc3)nc21,100%,55%,82.9%,3.85% (active)
COC(=O)[C@@]1(c2ccc(C)cc2)C[C@H]1CN1CCC(O)(c2ccccc2)CC1,95.2%,97.4%,77.2%,72.2%
Cc1nc(NC2(c3ccc(C#N)cc3)CC2)nc(NCC2COC2)c1C,97.1%,96.2%,87.8%,22.3%
CCN1CCN(C2CCN(C(=O)COc3ccc(-c4ccccc4F)cc3)CC2)CC1,99.8%,6% (active),105%,41.1%
COc1cc(NC(=O)Nc2cccc(CNC(=O)O[C@H]3CCOC3)c2)ccc1-c1cnco1,100%,102%,100%,81.8%
COc1cc(N2CCN(C)CC2)ccc1Nc1nccc(-c2cn(C)c3cnccc23)n1,69.1%,75.1%,36.2%,4.78% (active)
CCOc1ccc(Cc2nccc3cc(OCC)c(OCC)cc23)cc1OCC,108%,105%,80.9%,83%
Cc1cc2c(cc1Cl)N(C(=O)Nc1cc(F)cc(-c3cncnc3)c1)CC2,87%,101%,106%,49.7%
OCCN1CCc2nc(NCc3ccc(F)cc3F)nc(NC34CC(C3)C4)c2CC1,69.4%,19.8% (active),32.2%,5.18% (active)
COc1ccc(-c2cnc3c(-c4ccccc4)c(-c4ccccc4)nn3c2N)cc1OC,93.2%,83.3%,86.3%,70.2%
COc1ccc2c(c1)c(CC(=O)O)c(C)n2C(=O)c1ccc(Cl)cc1,111%,104%,79.7%,80.8%
CC(C)CC(NC(=O)N1CCOCC1)C(=O)NC(/C=C/S(=O)(=O)c1ccccc1)CCc1ccccc1 (stereo not drawn),90.8%,93.9%,86.4%,96.5%
Clc1ccc2c(N3CCN(CCCN4CCN(c5ccnc6cc(Cl)ccc56)CC4)CC3)ccnc2c1,104%,101%,95.9%,86.7%
CC(C)OC(=O)[C@H](C)N[P@](=O)(OC[C@H]1O[C@@H](n2ccc(=O)[nH]c2=O)[C@](C)(F)[C@@H]1O)Oc1ccccc1,112%,108%,94.5%,85.7%
C[C@@H](C1CCCCC1)n1c(-c2cc3c(cc2Br)OCO3)nc2cc(C(=O)Nc3ccc(C#N)cc3)ccc21,106%,102%,109%,89%
NC(=O)c1nc(F)cnc1O,114%,102%,83.1%,84.1%
OC(Cn1cncn1)(Cn1cncn1)c1ccc(F)cc1F,106%,105%,76%,4.95% (active)
FC(F)(F)c1cc(Nc2nc3cnc(NCC4CC4)nc3n2C2CCNCC2)cc(C(F)(F)F)c1,81.9%,20.9%,34.1%,5.31% (active)
CC(C)c1cc(Oc2ccccc2)cc(C(C)C)c1NC(=S)NC(C)(C)C,89.5%,90.7%,111%,166%
O=C(Nc1cc(Cl)cc(Cl)c1O)c1c(O)c(Cl)cc(Cl)c1Cl,89.9%,12.5% (active),39%,3.21% (active)
CCCCN(CCCC)CC(O)c1cc(Cl)cc2c1-c1ccc(Cl)cc1/C2=C/c1ccc(Cl)cc1 (stereo not drawn),98.7%,96.3%,107%,87.9%
N#Cc1ccc(C/C(=N/NC(=O)Nc2ccc(OC(F)(F)F)cc2)c2cccc(C(F)(F)F)c2)cc1,97%,96.1%,98.2%,91.3%
